In general, inhibition refers to the drop in the measured response relative to a control, in per cent.

Experiment [1] in a line: antimalarial activity against Dd2 strain (AID 2302;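 active means growth inhibition above 50% at the single 2 µM test dose, taken to imply half-maximal potency below 2 µM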;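 further: 0% = DMSO untreated growth and 100% = chloroquine plus artemisinin killed control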). As to conditions: P. falciparum Dd2 in RBCs, LDH growth readout, 72 h; at 2 µM; stronger effect = higher value.
Experiment [2] can be described thus: human hepatoma cell viability loss – ATP luminescence, cytotoxicity control for P. falciparum antimalarial project, primary screen (AID 2303;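 active means inhibition above 50%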;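 further: 0% = DMSO wells and 100% = digitonin-killed cells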). As to conditions: HepG2 viability, 24-48 h, at 10 µM, stronger effect = higher value.
Experiment [3] deals with L-lactate dehydrogenase (Plasmodium falciparum (isolate CDC / Honduras)) (UniProt Q27743). Put plainly: PfLDH activity inhibition – cell lysate, 3D7 strain, counter-screen for P. falciparum growth inhibition project (AID 2304).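 Further: 0% = vehicle and 100% = reference inhibitor.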 As to conditions: P. falciparum 3D7 crude extract, LDH APAD/NBT absorbance; at 2 µM; stronger effect = higher value.
Experiment [4] in a line: inhibition of 3D7 malaria parasite growth – strain 3D7 (AID 2306).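 Further: 0% = DMSO wells and 100% = chloroquine plus artemisinin control wells.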 As to conditions: P. falciparum 3D7 erythrocytic growth, LDH absorbance, 72 h; at 2 µM; stronger effect = higher value.
Experiment [5] concerns the target Calcium-dependent protein kinase 1 (Plasmodium falciparum (isolate 3D7)) (UniProt P62344). Description: PfCDPK1 kinase inhibitors, biochemical, TCAMS library (AID 1159585; cut-off not given, nearly all actives have IC50 up to about 0.98 µM;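 further: inhibitors leave more ATP so luminescence rises with inhibition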). As to conditions: recombinant PfCDPK1, Kinase-Glo ATP depletion luminescence.
For experiment [6], the target named is Plasmodium falciparum protein kinase 6 (PK6, PF3D7_1337100) (UniProt Q8IDW1). Put plainly: PfPK6 kinase inhibitors, biochemical, TCAMS library (AID 1159586). As to conditions: recombinant PfPK6, Kinase-Glo ATP depletion luminescence. (In Kinase-Glo more light means more ATP remaining.)
In experiment [7] the target is Protein kinase 7 (PK7), Plasmodium falciparum 3D7 (PF3D7_0213400) (UniProt Q7YTF7). Put plainly: inhibition of Plasmodium PK7 catalytic activity – biochemical, TCAMS antimalarial set, Kinase-Glo luminescence (AID 1159587). As to conditions: recombinant PfPK7, Kinase-Glo ATP depletion luminescence.
In experiment [8] the target is Calcium-dependent protein kinase 4 (Plasmodium falciparum (isolate 3D7)) (UniProt Q8IBS5). Description: PfCDPK4 kinase inhibitors, biochemical, TCAMS library (AID 1159588; cut-off not given, nearly all actives have IC50 up to about 0.91 µM). As to conditions: recombinant PfCDPK4, Kinase-Glo ATP depletion luminescence.

Values without a mark were called inactive. For some of these results: Results with a measured potency or affinity are listed apart. Calls of active or inactive are those of the source. Unless noted, how the calls were made is not given here.

Calcium-dependent protein kinase 4 (Plasmodium falciparum (isolate 3D7)), sequence (Q8IBS5 whole entry, looked up): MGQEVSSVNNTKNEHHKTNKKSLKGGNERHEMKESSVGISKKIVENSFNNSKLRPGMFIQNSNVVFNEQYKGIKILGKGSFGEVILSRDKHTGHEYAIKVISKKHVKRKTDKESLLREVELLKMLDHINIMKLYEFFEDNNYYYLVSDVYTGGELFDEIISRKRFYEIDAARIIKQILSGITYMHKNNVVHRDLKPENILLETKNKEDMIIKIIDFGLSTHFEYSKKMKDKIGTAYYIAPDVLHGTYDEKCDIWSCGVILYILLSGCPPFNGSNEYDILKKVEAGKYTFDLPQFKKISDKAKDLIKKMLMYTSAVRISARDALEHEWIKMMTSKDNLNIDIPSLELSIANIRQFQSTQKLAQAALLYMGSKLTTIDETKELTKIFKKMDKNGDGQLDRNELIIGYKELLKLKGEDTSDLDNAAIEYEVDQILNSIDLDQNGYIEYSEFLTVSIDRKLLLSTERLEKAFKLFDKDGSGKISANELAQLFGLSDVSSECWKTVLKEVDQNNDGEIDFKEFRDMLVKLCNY
L-lactate dehydrogenase (Plasmodium falciparum (isolate CDC / Honduras)), sequence (Q27743 whole entry, looked up): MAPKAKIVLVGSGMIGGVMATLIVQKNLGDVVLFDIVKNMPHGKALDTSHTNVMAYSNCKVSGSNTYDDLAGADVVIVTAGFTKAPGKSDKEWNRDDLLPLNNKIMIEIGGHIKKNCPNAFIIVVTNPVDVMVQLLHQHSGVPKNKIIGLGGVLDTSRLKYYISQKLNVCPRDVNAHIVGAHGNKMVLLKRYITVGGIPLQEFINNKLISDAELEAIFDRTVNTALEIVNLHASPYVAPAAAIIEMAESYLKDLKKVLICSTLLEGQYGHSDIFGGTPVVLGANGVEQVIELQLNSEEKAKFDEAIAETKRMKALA
Plasmodium falciparum protein kinase 6 (PK6, PF3D7_1337100), sequence (Q8IDW1 1-305): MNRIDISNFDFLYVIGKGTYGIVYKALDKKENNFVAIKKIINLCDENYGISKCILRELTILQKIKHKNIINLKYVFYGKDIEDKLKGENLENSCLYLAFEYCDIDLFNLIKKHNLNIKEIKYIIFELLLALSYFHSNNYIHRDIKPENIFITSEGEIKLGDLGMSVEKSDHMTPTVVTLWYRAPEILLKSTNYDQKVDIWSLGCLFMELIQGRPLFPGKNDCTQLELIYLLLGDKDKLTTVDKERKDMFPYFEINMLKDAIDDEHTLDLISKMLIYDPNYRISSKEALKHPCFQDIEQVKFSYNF
Calcium-dependent protein kinase 1 (Plasmodium falciparum (isolate 3D7)), sequence (P62344 whole entry, looked up): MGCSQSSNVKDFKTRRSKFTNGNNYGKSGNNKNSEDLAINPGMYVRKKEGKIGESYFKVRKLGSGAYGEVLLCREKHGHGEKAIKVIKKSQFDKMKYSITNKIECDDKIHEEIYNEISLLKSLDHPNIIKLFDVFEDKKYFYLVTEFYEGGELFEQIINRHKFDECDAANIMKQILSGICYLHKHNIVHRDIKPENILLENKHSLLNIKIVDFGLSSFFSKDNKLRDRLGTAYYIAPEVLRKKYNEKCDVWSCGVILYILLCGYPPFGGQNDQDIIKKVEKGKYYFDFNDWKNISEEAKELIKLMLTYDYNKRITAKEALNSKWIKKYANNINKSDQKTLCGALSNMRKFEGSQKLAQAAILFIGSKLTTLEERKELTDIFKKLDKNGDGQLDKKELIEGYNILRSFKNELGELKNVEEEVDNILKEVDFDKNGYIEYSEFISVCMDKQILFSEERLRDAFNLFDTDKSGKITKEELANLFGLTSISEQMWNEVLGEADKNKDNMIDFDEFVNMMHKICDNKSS
Protein kinase 7 (PK7), Plasmodium falciparum 3D7 (PF3D7_0213400), sequence (Q7YTF7 1-343): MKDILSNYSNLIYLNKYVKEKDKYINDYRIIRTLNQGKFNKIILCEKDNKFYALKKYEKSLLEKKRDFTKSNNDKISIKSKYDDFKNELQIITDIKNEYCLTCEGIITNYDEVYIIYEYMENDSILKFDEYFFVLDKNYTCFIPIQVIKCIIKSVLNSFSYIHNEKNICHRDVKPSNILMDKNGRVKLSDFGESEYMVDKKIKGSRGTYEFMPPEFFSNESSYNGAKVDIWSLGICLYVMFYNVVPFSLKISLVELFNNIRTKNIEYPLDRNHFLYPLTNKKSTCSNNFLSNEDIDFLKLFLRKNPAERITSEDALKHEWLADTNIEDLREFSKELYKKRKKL

`CS(=O)(=O)c1ccc(CNCc2ccc(-c3ccc(-c4nc5ccc(C(F)(F)F)cc5[nH]4)cc3)cc2)cc1`: the growth inhibition in experiment [1] is 82% (active); in experiment [4] it was 101% (active). Further, the figures for the inhibition in experiment [2] and in experiment [3] were 26% and 3%, respectively. The result in experiment [5], in experiment [6], in experiment [7] and in experiment [8] was inactive.

Turning to `CS(=O)(=O)c1cccc(-c2cnc3[nH]cc(-c4ccc(C(=O)O)cc4)c3c2)c1`, the growth inhibition is 100% (active) in experiment [1] and 99% (active) in experiment [4]. Also, the inhibition is 6% in experiment [2] and -2% in experiment [3]. Moreover, the result in experiment [5], in experiment [6], in experiment [7] and in experiment [8] was inactive.

As for `O=C(Nc1ccc(Cl)cc1)N(CC1C[C@H]2CC[C@@H](C1)N2Cc1ccc(C(F)(F)F)cc1)c1ccc(N2CCOCC2)c(F)c1` (stereo not given in full), the figures for the growth inhibition in experiment [1] and in experiment [4] were 36% and 85% (active), respectively. The figures for the inhibition in experiment [2] and in experiment [3] were 31% and 0%, respectively. The outcome in experiment [5], in experiment [6], in experiment [7] and in experiment [8] was inactive.

As to `O=C(/C=C/c1ccc(C(F)(F)F)cc1)NCCCCCN1CCCN(C(=O)Nc2ccc(Cl)cc2)CC1`, the growth inhibition in experiment [1] was -1%; in experiment [4], 99% (active). In addition, the inhibition in experiment [2] is 28%; in experiment [3], -1%. The outcome in experiment [5], in experiment [6], in experiment [7] and in experiment [8] was inactive.

In the case of `CC(C)(C)c1ccc(NC(=O)c2ccc(CN3CCCN(Cc4cccc(F)c4)CC3)cc2)cc1`, the growth inhibition in experiment [1] is 8%; in experiment [4], 90% (active). Further, the inhibition in experiment [2] was 51% (active); in experiment [3], -2%. For the same compound, the outcome in experiment [5], in experiment [6], in experiment [7] and in experiment [8] was inactive.

For the compound `COc1ccccc1C1CCN(C2CCC(NC(=O)/C=C/c3ccc(C(F)(F)F)cc3F)CC2)CC1` (stereo not given), the growth inhibition in experiment [1] was 2%; in experiment [4], 95% (active). In addition, the inhibition in experiment [2] was 63% (active); in experiment [3], 2%. Moreover, the outcome in experiment [5], in experiment [6], in experiment [7] and in experiment [8] was inactive.

As to `O=C(NCc1cccc2ccccc12)C(c1cc2ccccc2o1)N1CCN(C(c2ccccc2)c2ccccc2)CC1` (stereo not given), the growth inhibition was 90% (active) in experiment [1] and 99% (active) in experiment [4]. Moreover, the inhibition was -3% in experiment [2] and -2% in experiment [3]. For the same compound, the result in experiment [5], in experiment [6], in experiment [7] and in experiment [8] was inactive.

As for `Cc1cc(NN=Cc2ccc(F)cc2)c2ccc(F)cc2n1`, the growth inhibition in experiment [1] was 30%; in experiment [4], 99% (active). Also, the inhibition is -7% in experiment [2] and 0% in experiment [3]. The outcome in experiment [5], in experiment [6], in experiment [7] and in experiment [8] was inactive.

Consider `FC(F)(F)COc1c(CCNCCCCNCCc2ccc3ccccc3c2OCC(F)(F)F)ccc2ccccc12`, for which the growth inhibition in experiment [1] is 97% (active); in experiment [4], 101% (active). The inhibition in experiment [2] is 99% (active); in experiment [3] it was -3%. The outcome in experiment [5], in experiment [6], in experiment [7] and in experiment [8] was inactive.

Regarding `COc1ccccc1CN1CCC(NC(=O)c2ccc(-c3ccc(N(C)C)cc3)s2)CC1`, the growth inhibition in experiment [1] was 38%; in experiment [4], 90% (active). Further, the inhibition in experiment [2] is 29%; in experiment [3], -2%. The outcome in experiment [5], in experiment [6], in experiment [7] and in experiment [8] was inactive.

For the compound `O=C(/C=C/c1ccc(Cl)c(Cl)c1)NCCCCCCN1CCN(C(=O)Nc2cc(Cl)nc(Cl)c2)CC1`, the growth inhibition in experiment [1] is 0%; in experiment [4], 102% (active). In addition, the values for the inhibition in experiment [2] and in experiment [3] were 15% and -2%, respectively. Also, the result in experiment [5], in experiment [6], in experiment [7] and in experiment [8] was inactive.

Turning to `COc1ccc(-c2ccc(NC(=O)c3ccc(Cl)cc3)cc2)cc1CN(C)CCO`, the values for the growth inhibition in experiment [1] and in experiment [4] were 43% and 92% (active), respectively. Further, the inhibition is 43% in experiment [2] and 0% in experiment [3]. The outcome in experiment [5], in experiment [6], in experiment [7] and in experiment [8] was inactive.

For the compound `CCN(CCCN1CCCCC1)c1cc(C)nc(Nc2ccc(Oc3ccccc3)cc2)n1`, the figures for the growth inhibition in experiment [1] and in experiment [4] were 99% (active) and 101% (active), respectively. Besides, the inhibition was 50% (active) in experiment [2] and -3% in experiment [3]. In addition, the result in experiment [5], in experiment [6], in experiment [7] and in experiment [8] was inactive.

With `O=C(CN1CCC2(CCC1=O)CC(=O)c1ccccc1O2)NCCN1CCOCC1` (stereo not given), the growth inhibition in experiment [1] was -4%; in experiment [4], 101% (active). Besides, the inhibition was 6% in experiment [2] and -4% in experiment [3]. In addition, the result in experiment [5], in experiment [6], in experiment [7] and in experiment [8] was inactive.

As to `COc1cc(C(=O)N2[C@@H](c3nccs3)[C@@H](C(=O)N(OC)C(C)c3ccccc3)C[C@@]2(CC(C)C)C(=O)OC(C)(C)C)ccc1C(C)(C)C` (stereo not given in full), the growth inhibition in experiment [1] and in experiment [4] was 92% (active) in each case. Also, the inhibition in experiment [2] was 12%; in experiment [3] it was 5%. Moreover, the outcome in experiment [5], in experiment [6], in experiment [7] and in experiment [8] was inactive.

Take `O=C(Nc1ccc(-c2cccc(-c3nc4ccc(C(F)(F)F)cc4[nH]3)c2)cc1)c1ccoc1`: the growth inhibition in experiment [1] was 13%; in experiment [4], 96% (active). Further, the inhibition was 52% (active) in experiment [2] and -9% in experiment [3]. Moreover, the result in experiment [5], in experiment [6], in experiment [7] and in experiment [8] was inactive.

`Cc1cc(NCCc2ccccc2)nc(/N=C(\N)Nc2cccc([N+](=O)[O-])c2)n1`: the growth inhibition in experiment [1] is 101% (active); in experiment [4] it was 102% (active). The inhibition was 21% in experiment [2] and -2% in experiment [3]. Moreover, the result in experiment [5], in experiment [6], in experiment [7] and in experiment [8] was inactive.

For the compound `COc1ccc(NC(=O)[C@H](CC(C)C)Nc2ccnc(NCCc3ccc(F)cc3)n2)cc1`, the growth inhibition is 22% in experiment [1] and 86% (active) in experiment [4]. In addition, the inhibition is -6% in experiment [2] and -2% in experiment [3]. Moreover, the result in experiment [5], in experiment [6], in experiment [7] and in experiment [8] was inactive.

Consider `O=S(=O)(Nc1cc2c(cc1O)CCNCC2)c1ccc(-c2ccc(Cl)cc2)cc1`, for which the results for the growth inhibition in experiment [1] and in experiment [4] were 0% and 99% (active), respectively. Further, the figures for the inhibition in experiment [2] and in experiment [3] were 10% and 3%, respectively. Moreover, the outcome in experiment [5], in experiment [6], in experiment [7] and in experiment [8] was inactive.

For the compound `O=C(/C=C/c1ccc(-c2ccccc2)cc1)NCCCCCN1CCC(c2c[nH]c3ccccc23)CC1`, the growth inhibition is 23% in experiment [1] and 97% (active) in experiment [4]. Besides, the inhibition in experiment [2] is 91% (active); in experiment [3], 6%. Also, the result in experiment [5], in experiment [6], in experiment [7] and in experiment [8] was inactive.
